# DT40 TDP1 no CPT: qHTS for Inhibitors of human tyrosyl-DNA phosphodiesterase 1 (TDP1): qHTS in cells in absence of CPT. DT40 Tdp1-/- hTDP1 cells, no CPT, ATP luminescence, 48 h. Potency, µM (doses to about 46.2 µM), for the others: top-dose activity change, negative = growth inhibition, usual class: inhibitors. AID 686978, 2013. actives 15% (n = 420,000); further: potency means the concentration at half of the fitted maximal effect; nearly all actives have a fitted effect of over 55% in size
#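 Readout: luminescence from CellTiter-Glo after 30 min in the dark at RT. Cells: DT40 Tdp1-/- with stable hTDP1, 400/well. Exposure: compounds alone, ≥48 hr, 37 °C.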
# HT1080NT lethal: kills 2HG-producing HT-1080-NT fibrosarcoma cells; HT-1080-NT fibrosarcoma viability, CellTiter-Glo ATP luminescence, 48 h; Potency, µM (titrated, usually from 46.1 µM), without a hit: top-dose activity, negative = less viability, most hits filed as cytotoxic; actives 1.6% (n = 360,000);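 further: NT is the 2HG producing partner of a matched IDH1 knockdown line; potency means the concentration at half of the fitted maximal effect; 0% = DMSO-treated cells and -100% = media-only wells without cells; nearly all actives have a fitted effect of over 55% in size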
#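 HT-1080-NT; 750 cells/well; 5% FBS RPMI; 48 h compound, 37 degrees C; CellTiter-Glo luminescence; curve fitting and curve-class assignment.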
# TDP1 cell CPT: growth inhibition of DT40 Tdp1-/-;hTDP1 cells with camptothecin (screen for TDP1 inhibitors). chicken DT40 Tdp1-/-;hTDP1 cells + 20 nM CPT, ATP luminescence, 48 h. actives 12% (n = 420,000). Potency, µM (top dose mostly 46.2 µM), without a hit: at the highest dose activity change, negative = growth inhibition, actives largely listed as inhibitors; further: potency means the concentration at half of the fitted maximal effect; nearly all actives have a fitted effect of over 55% in size
#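 Chicken DT40 Tdp1-/- cells stably complemented with human TDP1 were seeded at 400 cells/well in medium containing 20 nM camptothecin, exposed to pin-transferred compounds, and grown at 37 °C for at least 48 hr. Viability was read as ATP luminescence.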
# IL1B secr inh: inflammasome signaling inhibition, IL-1 beta readout; THP-1 LPS/ATP IL-1B secretion, AlphaLISA, 16 h; active compounds read low; activity change, % at 57.5 µM; actives 4.7% (n = 360,000); AID 743279; in the data active means activity change below about -50%; inconclusive means mostly about -30% to -49%
#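 THP-1 cells pretreated 1 hr with compounds (up to 57.5 uM final), then stimulated with LPS (250 ng/mL final) plus ATP (1.25 mM final); secreted IL-1B measured by AlphaLISA after 16 hr, decreased signal indicating inhibition.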
# HT1080 IDH1KD tx: HT-1080 IDH1 knockdown cell toxicity (counter line) | HT-1080 IDH1 knockdown viability, ATP luminescence, 48 h | Potency, µM (titrated, usually from 46.1 µM), inactives show at the top dose activity, negative = toxicity, most hits filed as cytotoxic | actives 2% (n = 360,000);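 further: potency means the concentration at half of the fitted maximal effect; 0% = DMSO wells and -100% = cell-free medium wells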
#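 Knockdown cells (IDH1KD HT-1080) received compounds 2 h after plating at 750 cells/well and were kept 48 h at 37 °C in 5% FBS RPMI. A CellTiter-Glo luminescence read gave % activity for curve fitting.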
# * marks the source's active call; other numbers are inactive results; ? = inconclusive; / = not tested or not shown; [ ] = another dose, or the depositor's remark. Sampled rows, rich in hits. Any-hit rate of the full collection: about 19%. Unless noted, the call rests on the fitted dose curve; in most records, active means well fitted curve in the direction sought with a large enough effect; inconclusive means small, poorly fitted or top-dose-only effect, or another doubt; inactive means no such curve, though single readings can be large; an effect the other way counts as inactive or inconclusive. Unless noted, on the % scale 0 is the no-effect control and ±100 the full control effect.
SMILES,DT40 TDP1 no CPT,HT1080NT lethal,TDP1 cell CPT,IL1B secr inh,HT1080 IDH1KD tx
COc1cccc(NC(=O)C2CCCN(S(=O)(=O)c3cccc4nsnc34)C2)c1 (configuration not stated),16µM*,-8%,?,-8,-3%
COC(=O)/C=C1/N/C(=N\c2nc(C)cc(C)n2)N(c2cccc(C)c2)C1=O,?,19%,?,-69*,19%
COc1ccc2c(c1)CC(C(=O)NCCCN1CCN(c3ccc(F)cc3)CC1)CO2 (configuration not stated),26µM*,/,21µM*,/,/
Cn1nc(C(C)(C)C)cc1C(=O)Sc1cccc(Br)c1,10µM*,?,3.7µM*,-81*,?
Cc1ccc(C)c(NS(=O)(=O)c2ccc(-c3cnc(C4CC4)o3)cc2)c1,0.0052µM*,0.1µM*,0.0058µM*,51,0.16µM*
COc1ccc(C(CNC(=O)Cc2cc(OC)c(OC)c(OC)c2)N2CCCC2)cc1 (configuration not stated),1%,13%,4%,-5,5%
O=C(Nc1c2c(nn1-c1ccccc1)CS(=O)(=O)C2)c1ccc(Br)o1,-16%,-2%,-8%,14,0%
N#Cc1cccnc1N1CCN(C(=O)c2ccc3c(c2)S(=O)(=O)c2ccccc2C3=O)CC1,?,-4%,26µM*,?,-6%
C[C@H](NC(=O)c1ccccc1)C(=O)N1CCN(c2ccccc2)CC1,-17%,15%,1%,-2,12%
O=C(CN(Cc1ccc(Br)cc1)S(=O)(=O)c1ccccc1)NCc1ccccn1,?,-1%,-28%,-14,3%
CN(C)CCCN1C(=O)c2cccc3cccc(c23)C1=O,?,?,?,-89*,?
Cc1nc(Nc2cccc(C(C)O)c2)c2nnn(Cc3ccc(F)cc3)c2n1 (configuration not stated),?,-17%,?,-12,-25%
CC(O)(c1ccccc1)c1nc(-c2ccccc2)cs1 (configuration not stated),?,?,21µM*,0,?
CCc1cccc(CC)c1NC(=S)Nc1cccc(Cl)c1Cl,?,0%,18µM*,21,2%
CN(C)c1ccc(/C=C2\c3ccccc3C(=O)N2c2ccccc2)cn1,-20%,15%,9.2µM*,25,4%
CCC(C)(C)NC(=O)C(c1ccc(F)cc1)N(Cc1cccs1)C(=O)c1cnccn1 (configuration not stated),-22%,6%,0%,-21,8%
CCOC(=O)c1c(C)[nH]c(C2=NNC(=Nc3ccccc3)SC2)c1C,9.2µM*,?,13µM*,-67*,?
Clc1ccccc1Cn1nnc2c(N3CCCC3)ncnc21,?,?,?,-6,20µM*
Cc1ccc2c(c1)CCCN2C(=O)c1cccs1,-2%,-21%,-7%,17,?
O=C1CC(N(O)c2ccccc2)C(=O)N1c1ccc(Cl)c(Cl)c1 (configuration not stated),?,-2%,?,-17,0%
Cn1cccc1/C=N/NC(=O)CSc1nc2ccccc2n1C,-19%,2%,-3%,-15,11%
COc1ccc(-n2nc(C(=O)NCC(=O)Nc3cccc(Cl)c3)c3ccccc3c2=O)cc1OC,15µM*,0%,15µM*,2,15%
CCOC(=O)c1cc2occc2n1CC(=O)N1CCCc2ccccc21,?,-4%,?,-14,-4%
Cc1sc2nc(C(C)C)nc(SCC(=O)N3c4ccccc4CC3C)c2c1C (configuration not stated),?,8%,?,25,17%
CC(=O)NC12CC3CC(C1)CC(C(=O)Nc1nc4ccc(S(C)(=O)=O)cc4s1)(C3)C2,-17%,5%,-6%,0,4%
SMILES,DT40 TDP1 no CPT,HT1080NT lethal,TDP1 cell CPT,IL1B secr inh,HT1080 IDH1KD tx
Cc1ccc(-n2nc(C(=O)c3ccccc3)n3c(=O)c(Cc4ccccc4)nnc23)cc1,12µM*,-3%,?,-16,-3%
COc1ccc(C(c2nnnn2-c2ccc3c(c2)OCCO3)N2CCN(C/C=C/c3ccccc3)CC2)cc1 (configuration not stated),16µM*,?,16µM*,?,?
CSc1nc2ccc(NC(=O)COc3ccccc3F)cc2s1,?,2%,-14%,26,0%
c1ccc(CSc2ncnc3c2ncn3C2CCCCO2)cc1 (configuration not stated),?,0%,-25%,-50*,-9%
CC(=O)OCCNc1cc(Sc2nc3ccccc3[nH]2)c2nonc2c1[N+](=O)[O-],4.1µM*,-37%,2.3µM*,-101*,18µM*
CC(C)c1c(C(=O)N(C)C2CCN(C)CC2)cnn1-c1nccc(-c2ccco2)n1,-10%,/,10%,/,/
COc1ccccc1/C=N/NC(=O)c1ccccc1Cl,7%,25%,11%,-67*,20%
CC(C)(C)NC(=O)C(c1ccccn1)N(C(=O)C1CSC(=O)C1)c1ccccc1F (configuration not stated),0%,16%,5%,-15,3%
Cc1cc2oc(C(=O)N(Cc3ccco3)C3CCS(=O)(=O)C3)cc(=O)c2cc1Cl (configuration not stated),-11%,1%,-29%,15,-8%
CCCSc1nc2sc3c(c2c(=O)[nH]1)CCN(Cc1ccccc1)C3,21µM*,-1%,?,38,10%
CN1CC(=O)Nc2ccc([N+](=O)[O-])cc2C1=O,-4%,3%,-15%,-7,1%
O=C(COC(=O)CCC(=O)c1cccs1)NCc1ccccc1,-2%,4%,2%,13,6%
COc1ccc(NS(=O)(=O)c2ccc(S(=O)(=O)N3CCOCC3)cc2)cc1,16µM*,-15%,?,3,-2%
CCCOc1ccc(F)cc1-c1cc(C(=O)Nc2ccc(C)c(NS(C)(=O)=O)c2)[nH]n1,23µM*,?,16µM*,-11,?
COCCN(C(=O)c1ccc2c(c1)C(=O)N(c1ccccc1Cl)C2=O)c1c(N)n(CC(C)C)c(=O)[nH]c1=O,29%,1%,-4%,8,5%
CC(NC(=O)OC(C)(C)C)C(=O)NC(CCC(=O)OCc1ccccc1)C(N)=O (configuration not stated),29µM*,-1%,-28%,-8,-2%
CCOc1ccc(CC(=O)NCCc2sc(-c3cccc(F)c3)nc2C)cc1,-30%,/,?,/,/
CCOC(=O)C1=C(C)N(C[C@@H]2CC[C@@H](Cc3ccc(-c4ccccc4)cc3)O2)C(=O)NC1c1ccc(Cl)cc1 (some centres not stated),21µM*,-1%,?,-52*,-2%

# Bioassay records deposited in PubChem BioAssay by National Center for Advancing Translational Sciences (NCATS).
